± gives the standard deviation.
Experiments:
[1] = tested on: MILI (PIWIL2) piRISC loaded with L1MC piRNA (26 nt); assay: pre-steady-state target cleavage rate (min^-1); guide: L1MC piRNA 5'p-UAACUAAAUACUAUGCAAGCUGUAGG; higher = faster piRNA-guided slicing of the target;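 further: 1 nM active piRISC with 0.1 nM target library at 33 °C single turnover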
Summary of the method: (§1)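 In HEPES–potassium acetate buffer at 33 °C, […] transcribed, DNA-blocked target RNA library was mixed with 1 nM active affinity-purified piRISC carrying one synthetic guide, with or without 500 nM GTSF1 partner protein, for 0–8 or 0–960 min. Uncleaved targets were sequenced and normalised to depth and to weakly complementary targets; three trials were pooled and k3 was capped at 0.0001 min^-1. The pre-steady-state cleavage rate followed from a burst-and-steady-state fit.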

[2] = tested on: EfPiwi piRISC loaded with L1MC piRNA (26 nt); assay: pre-steady-state target cleavage rate (min^-1); auxiliary factor: 500 nM Ephydatia muelleri Gtsf1; guide: L1MC piRNA 5'p-UAACUAAAUACUAUGCAAGCUGUAGG; MIWI and MILI are mouse PIWI proteins and EfPiwi is from a freshwater sponge; tags in brackets are library labels; higher = faster piRNA-guided slicing of the target
Summary of the method: as §1

[3] = auxiliary factor: 500 nM mouse GTSF1

Row | Sequence | pre-steady-state target cleavage rate [1, 3] | pre-steady-state target cleavage rate [2] | pre-steady-state target cleavage rate ([1]; auxiliary factor: none (no GTSF1))
1 | UCCUCCAACAGCUUCCAUAGUAUUUAGUUA | 0.0545 ± 0.017 | 0.00439 ± 0.0021 | 
2 | UCCUGGUACAGCUUGCAUAGUAUUAAGAAA | 0.0213 ± 0.0097 | 0.00387 ± 0.0017 | 
3 | UCCUGGAUGAGCUUGUCAUAGUAUUUAGUUA | 0.0971 ± 0.013 | 0.00721 ± 0.0027 | 
4 | UCCUCCUACAGCUUGCAUAGUAAAAUCAAA | 0.0893 ± 0.023 | 0.0042 ± 0.0034 | 
5 | UCCUGGAUGUCGAAGGAAAGUAUUUAGUUA |  | < 0.0001 | < 0.0001
6 | UCCUCCUAGAGCUUGCAUAGUAUUUACAAA | 0.0915 ± 0.027 | 0.00252 ± 0.0019 | 
7 | UCCUGGAUGAGCUUGCAUAGUAUUUAGUCA | 0.172 ± 0.015 | 0.00793 ± 0.0032 | 
8 | UCCUGGAACAGGUUGCAUAGUAUUUAGAUA | 0.136 ± 0.025 | 0.00362 ± 0.0019 | 
9 | UCCUGCUACUGCUUGCAUAGUAUUUAGAUA | 0.0911 ± 0.022 | 0.00383 ± 0.0018 | 
10 | UCCUGGAUCAGCUUGCAUACUAUUAAGUUA | 0.0204 ± 0.0077 | 0.00253 ± 0.0023 | 
11 | UCCUGCUACAGCUUGCCAUAGUAUUUAGUUA | 0.128 ± 0.015 | 0.00382 ± 0.0023 | 
12 | UCCUGGAACAGCUUGCAUAGUAUUUACAUA | 0.0382 ± 0.014 | 0.00316 ± 0.0025 | 
13 | UCCUGGAUGAGGAUGCAUAGUAUUUAGAAA | 0.0101 ± 0.0046 | 0.0024 ± 0.0024 | 
14 | UCCUGCUACAGCUUGCAUAGUUUUAAGUUA | 0.0676 ± 0.015 | 0.00341 ± 0.0017 | 
15 | UCCUGGAACAGCUUGCAUAAUAUUUAGUUA | 0.298 ± 0.028 | 0.00487 ± 0.0024 | 
16 | UCCUCCUACUGCUUGCAUAGUAUUUAGAUA | 0.085 ± 0.015 | 0.0056 ± 0.0026 | 

Row | Sequence | pre-steady-state target cleavage rate [1, 3] | pre-steady-state target cleavage rate [2] | pre-steady-state target cleavage rate ([1]; auxiliary factor: none (no GTSF1))
17 | UCCUGGAUCAGCUUGCAUACUAUUUACUUA | 0.0867 ± 0.02 | 0.00362 ± 0.0032 | 
18 | UCCUGGUACAGCUUGCAUACUAUUUAGUAA | 0.0573 ± 0.023 | 0.00327 ± 0.0023 | 
19 | UCCUGGUACAGCUUGCAUAGUAUUUAGCUUA | 0.204 ± 0.041 | 0.00493 ± 0.0023 | 
20 | UCCUGCUACAGCUUGCAUUAGUAUUUAGUUA | 0.017 ± 0.007 | 0.00378 ± 0.003 | 
21 | UCCUGGUACAGGUUGCAUAGUAUUUAGAUA | 0.195 ± 0.054 | 0.00271 ± 0.0024 | 
22 | UCCUGGAUCAGCUUGGAUAGUAUUUAGAAA | 0.0109 ± 0.0051 | 0.00249 ± 0.0024 | 
23 | UCCUGCUACAGCUUGGAUACUAUUUAGUUA | 0.0884 ± 0.018 | 0.00633 ± 0.0024 | 
24 | UCCUCCUACAGCAAGCAUAGUAUUUAGUAA | 0.238 ± 0.02 | 0.00371 ± 0.0026 | 
25 | UCCUCCUACAGCUUCCAUUGUAUUUAGUUA | 0.0834 ± 0.015 | 0.00393 ± 0.0019 | 
26 | UCCUGGAUGAGCUUGCAUAGUAUUUAGCUUA | 0.104 ± 0.026 | 0.00409 ± 0.0018 | 
27 | UCCUCCUACAGGUUGCAUAGUAUUUACAAA | 0.052 ± 0.014 | 0.00321 ± 0.0024 | 
28 | UCCUGCUACAGCUUGCGAUAGUAUUUAGUUA | 0.0073 ± 0.0045 | 0.00987 ± 0.0026 | 
29 | UCCUCCUACAGCUACGAUAGUAUUUAGUUA | 0.232 ± 0.015 | 0.00503 ± 0.0031 | 
30 | UCCUCGAUCAGCUUGCAUAGUAUUUAGAAA | 0.115 ± 0.02 | 0.00579 ± 0.0018 | 
31 | UCCUGCUACUGCUUGCAUAGUAUUUACAAA | 0.0206 ± 0.0071 | 0.00262 ± 0.0024 | 
32 | UCCUGCUACAGCUUGCAUAGUAUAAAGUAA | 0.0784 ± 0.021 | 0.00224 ± 0.0017 | 
